About 4,800 (77%) of roughly 6,200 compounds were called active. So high a share suggests a set chosen from earlier hits. Not all results are given here. Values without a mark were called inactive.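 The calls were made as follows: active = mean inhibition at 8 µM reaching about 37%, which flags the compound as non-specific (limit read from the data); inactive = the rest.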
Assay: luminescence decrease from intact luciferase reporter – cell-based, single concentration, SaOS-2, counter-screen for Mdm2/MdmX interaction inhibitor project, confirmation (AID 504607);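 also: p53-null SaOS-2 cells with luciferase driven by a doxycycline-inducible promoter; compound on cells about two nights before reading with doxycycline added after day one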
Settings: SaOS-2 full-length luciferase counterscreen, at 8 µM, hits give high values
In the case of CC(C)(C)CC(C)(C)NCC(O)COCCOc1ccc(Br)cc1 (centres undefined), the inhibition was 62.6% (active).
With CSc1nc(N(C)NC(=O)c2cccc(C)c2)c2ccccc2n1 the inhibition was 135% (active).
In the case of COc1ccccc1N(CC(=O)N/N=C(\C)c1ccccc1O)S(=O)(=O)c1ccc(C)cc1, the inhibition was 37.3% (active).
For CCCOc1ccccc1C1CC(=O)Nc2cc3c(cc21)OCO3 (centres undefined), the inhibition was 74.9% (active).
CC1(C)CCSC(/C=C/c2ccccc2)=N1 gave an inhibition of 30.5%.
For COc1ccc(C2=Nn3c(nnc3-c3ccccc3OC)SC2)cc1OC1CCCC1, the inhibition was 68.2% (active).
In the case of Cc1ccc(C(=O)N/C(=C/c2ccc(-c3cccc([N+](=O)[O-])c3)o2)C(=O)NCCCN(C)C)cc1, the inhibition was 44.1% (active).
With CCN1CCN(CCNC(=O)c2ccc(/C=C3/Sc4ccccc4N(Cc4cccc(C)c4)C3=O)cc2)CC1 the inhibition was 27.6%.
With O=C(N/N=C\c1cc2c(cc1Cl)OCO2)c1ccc(Br)s1 the inhibition was 94.6% (active).
With Cn1cc(/C=C/c2nc3ccccc3c(=O)n2-c2cccc([N+](=O)[O-])c2)c2ccccc21 the inhibition was 90.7% (active).
For Cc1cccn2c(=O)c3cc(C(=O)NCCN4CCOCC4)c(=N)n(Cc4cccnc4)c3nc12, the inhibition was 57.1% (active).
With Clc1cccc(Cl)c1OCCOCCNCc1ccccc1 the inhibition was 33%.
With COc1ccccc1N1CCN(c2ncnc3sc(C)c(-c4ccccc4)c23)CC1 the inhibition was 80.6% (active).
Cc1ccsc1C(=O)OCC(=O)c1cc(C)n(CC2CCCO2)c1C (centres undefined) showed an inhibition of 28.9%.
In the case of COc1ccc(-c2cc(C(=O)N(C)CC(=O)Nc3ccccc3Cl)c3ccccc3n2)cc1OC, the inhibition was 79% (active).
In the case of CC1=C/C(=N\OS(=O)(=O)c2ccccc2)C=CC1=O, the inhibition was 45.1% (active).
With COc1ccc(Cc2nnc(N/N=C/c3ccccc3O)[nH]c2=O)cc1OC the inhibition was 38.6% (active).
For CC(=O)c1ccc(S(=O)(=O)N2CCN(C(=O)/C=C/c3ccc4ccccc4n3)CC2)cc1, the inhibition was 46.9% (active).
With O=C(Nc1ccccc1Cl)/C(Cl)=C(\Cl)S(=O)c1ccccc1 (centres undefined) the inhibition was 1.94%.
With Oc1c(Br)cccc1/C=N/Nc1c(F)c(F)c(F)c(F)c1F the inhibition was 56.7% (active).
With COc1cccc(CNCCc2c[nH]c3ccccc23)c1OCc1ccccc1F the inhibition was 42% (active).
For Cc1cc(C(=O)NC2CCCc3c2cnn3-c2cccc(C)c2C)c(C)o1 (centres undefined), the inhibition was 91% (active).
In the case of COc1ccc(-c2nn(C)c(=O)c3ccccc23)cc1NC(=O)COc1ccccc1, the inhibition was 53.5% (active).
With C/C(=N\NC(=O)c1ccccc1F)c1ccccn1 the inhibition was 52.1% (active).
In the case of COc1ccc(Nc2oc(-c3ccccc3Cl)nc2C#N)cc1, the inhibition was 79% (active).
Work on O=C(Nc1nc2ccc([N+](=O)[O-])cc2s1)c1ccc(S(=O)(=O)N2CCCc3ccccc32)cc1 yielded an inhibition of 20%.
In the case of Oc1ccc(Br)cc1/C=N/Nc1ccccn1, the inhibition was 20%.
For O=C1/C(=C/c2ccc(F)cc2)SC(=S)N1CCCC(=O)N1CCCCC1CCO (centres undefined), the inhibition was 23.7%.
For Cc1cccc(Nc2nc3c(S(=O)(=O)c4ccccc4)nnn3c3ccccc23)c1C, the inhibition was 94.3% (active).
Compound COC(=O)Cc1[nH]n(-c2nc3ccccc3s2)c(=O)c1C(C)=Nc1ccc(OC)cc1 has an inhibition of 26.2%.
For CC(=O)Nc1ccc(NC(=O)C(C)OC(=O)c2ccccc2C(=O)c2ccc(Cl)c([N+](=O)[O-])c2)cc1 (centres undefined), the inhibition was 52.9% (active).
For CCOc1ccccc1NC(=O)Cn1nnc(C(=O)NCc2cccs2)c1N, the inhibition was 80.5% (active).
Work on Cc1ccc2occ(/C=N/NC(=O)c3ccccc3C)c(=O)c2c1 yielded an inhibition of 34.4%.
In the case of COc1ccc2[nH]c(=O)c(CN(Cc3cccnc3)S(=O)(=O)c3ccccc3F)cc2c1, the inhibition was 56.2% (active).
For Cc1noc(C)c1-c1ccc2ncnc(NC(C)c3ccco3)c2c1 (centres undefined), the inhibition was 59.8% (active).
In the case of O=C(/C=C/c1ccc(Cl)c([N+](=O)[O-])c1)c1ccc(O)cc1, the inhibition was 59.3% (active).
For Cc1cccc(CS(=O)(=O)c2ncc(Cl)c(C(=O)Nc3ccc(F)cc3)n2)c1, the inhibition was 51.2% (active).
O=C(CN1C(=O)c2ccccc2S1(=O)=O)N1CCc2ccccc21 showed an inhibition of 15.9%.
With O=C(NNc1ccccc1Cl)C(O)(c1cccc(C(F)(F)F)c1)c1cccc(C(F)(F)F)c1 the inhibition was 87.9% (active).
With O=C(CC(O)(C(F)(F)F)C(F)(F)F)Nc1ccc(Cl)c(Cl)c1 the inhibition was 58.1% (active).
In the case of Cc1cc(CNC(=O)c2cccc([N+](=O)[O-])c2)c2ccccc2n1, the inhibition was 41.5% (active).
For O=C(Nc1ccc(Cl)cc1)Nc1nnc(/C=C/c2ccccc2)s1, the inhibition was 75.8% (active).
In the case of Oc1cccc(/C=N/Nc2ccc(Cl)nn2)c1O, the inhibition was 45.7% (active).
With COC(=O)CCNc1ccc2c(c1)OCCO2 the inhibition was 51.5% (active).
With COc1cccc(NC(=O)[C@H](Cc2c[nH]c3ccccc23)NC(=O)[C@@H]2Cc3ccccc3CN2)c1 the inhibition was 53.2% (active).
For CC[C@]1(C(=O)OC)[C@H]2C(=O)N(Cc3ccccc3)C(=O)[C@H]2[C@H]2CN=C(SCc3ccc(C#N)cc3)N21, the inhibition was 54.6% (active).
For CCOC(=O)Nc1ccc2c(c1)N(C(=O)CCCl)c1ccccc1[S@]2=O, the inhibition was 54% (active).
With O=C(COc1ccccc1F)Nc1nc(-c2ccccn2)cs1 the inhibition was 47.2% (active).
For CCN(CC)S(=O)(=O)c1ccc(NC(=O)c2cccnc2Cl)c(NC(=O)c2cccnc2Cl)c1, the inhibition was 43.5% (active).
In the case of CCOC(=O)CC1C(=O)NCCN1c1nc2c(C)cccn2c(=O)c1/C=C1\SC(=S)N(C(C)CC)C1=O (centres undefined), the inhibition was 101% (active).
For O=C(CCCN1C(=O)/C(=C/c2cccs2)SC1=S)Nc1ccc(O)cc1, the inhibition was 43% (active).
For O=C(Oc1c(-c2ccco2)oc2ccccc2c1=O)c1cccnc1, the inhibition was 90.3% (active).
Oc1ccc(/C=N/Nc2nc(-c3ccccc3F)nc3ccccc23)c(O)c1 gave an inhibition of 31%.
In the case of Cc1ccc(OCCOCCOc2ccc(Br)cc2/C=N\NC(=O)c2ccncc2)cc1, the inhibition was 45.5% (active).
With OC(CNCC1CCCO1)Cn1c2ccc(Br)cc2c2cc(Br)ccc21 (centres undefined) the inhibition was 52.2% (active).
With O=C(CCNC(=O)c1ccc(Cl)cc1)NC1CCCc2ccccc21 (centres undefined) the inhibition was 54.4% (active).
For CN(c1ccccc1)S(=O)(=O)c1cc(C(=O)N2CCN(c3ncccn3)CC2)ccc1Cl, the inhibition was 83.9% (active).
In the case of CN(NC(=O)c1ccccc1F)c1nc(C(F)(F)F)nc2ccccc12, the inhibition was 63.5% (active).
For Cc1nc(N=C(N)N)nc2c(C)cccc12, the inhibition was 63.3% (active).
For CCN1C(=O)/C(=C\N2CCN(c3cccc(Cl)c3)CC2)SC1=S, the inhibition was 72.2% (active).
In the case of COc1ccc(NC(=O)/C(Cl)=C(/Cl)S(=O)Cc2ccc(C)cc2)cn1 (centres undefined), the inhibition was 0.18%.
In the case of O=C1NC(Nc2nc3ccccc3s2)(C(F)(F)F)C(=O)N1C1CCCCC1 (centres undefined), the inhibition was 73.6% (active).
For COC(=O)C1=C(Nc2ccc(C)cc2)C=C(C)C(C(=O)OC)C1c1ccc(F)cc1 (centres undefined), the inhibition was 61.3% (active).
For Cc1ccnc(NC(=O)C2CCN(S(=O)(=O)c3c(C)c(C)cc(C)c3C)CC2)c1, the inhibition was 46% (active).
With Cc1nc(/N=C(\N)NC(=O)NC2CCCCC2)nc2ccccc12 the inhibition was 34.4%.
With Cc1ccccc1C(=O)N1CCN(c2ccc(NC(=O)c3cccs3)cc2)CC1 the inhibition was 65.1% (active).
In the case of COc1ccc(NC(=O)c2cc(-c3cc(OC)c(OC)c(OC)c3)nc3ccccc23)c(OC)c1, the inhibition was 58.2% (active).
For COc1ccc(OC)c(C2C3=C(N=c4s/c(=C\c5cccc(O)c5)c(=O)n42)c2ccccc2CC3)c1 (centres undefined), the inhibition was 41.8% (active).
With O=C1N/C(=C/c2cccn2-c2ccccc2)C(=O)N1c1cccc(Cl)c1 the inhibition was 126% (active).
With O=C(NC(=S)Nc1ccc2oc(=O)ccc2c1)c1ccc(-c2cccc(Cl)c2Cl)o1 the inhibition was 68.2% (active).
For CCOC(=O)c1c(-c2ccc(C)cc2C)csc1NC(=O)CSc1nnnn1C, the inhibition was 73.6% (active).
For Cc1oc2c(c1C(=O)N1CCOCC1)C(=O)c1ccccc1C2=O, the inhibition was 56.8% (active).
For Cc1ccc(OCC(O)CN2CCN(CC(O)COc3ccc(C)cc3Cl)CC2)c(Cl)c1 (centres undefined), the inhibition was 71.1% (active).
For Clc1ccc2c(c1)C1=C(C(c3ccncc3)O2)C(c2ccc(Br)cc2)n2ncnc2N1 (centres undefined), the inhibition was 67.2% (active).
In the case of COc1ccc(C(=O)NC2CCCc3c2cnn3-c2cccc(C)c2C)c(OC)n1 (centres undefined), the inhibition was 54.8% (active).
CC(=O)/C(=N\Nc1ccc(Cl)cc1Cl)Sc1cccc2cccnc12 gave an inhibition of 19.1%.
In the case of COc1ccc(CNC(=O)C[C@H]2C[C@H](C(=O)N3CCOCC3)[C@@]3(CCC4CCCC4)c4[nH]c5ccc(Cl)cc5c4CCN3C2=O)cc1OC, the inhibition was 39.6% (active).
With CC1CN(C(=O)CCC(=O)NCCCN2CCC(Cc3ccccc3)CC2)c2cc(Cl)ccc2O1 (centres undefined) the inhibition was 40.4% (active).
With Oc1c(Cl)cc(Cl)c(Cl)c1Cc1c(O)c(Cl)cc(Cl)c1Cl the inhibition was 26.8%.
With CCCCn1c(-c2cccc(C)c2)nc2cc3[nH]c(=O)c(C(C)C)nc3cc21 the inhibition was 91.6% (active).
In the case of COc1ccc2c(c1OC)C(=O)OC2Nc1nc(-c2ccccc2)cs1 (centres undefined), the inhibition was 51.2% (active).
In the case of O=C(/C(=C/c1cccc(Cl)c1)c1nc2ccccc2[nH]1)c1ccccc1, the inhibition was 97.6% (active).
In the case of COC(=O)c1sc(-c2ccc(C(C)(C)C)cc2)cc1NC(=O)/C=C/C(=O)O, the inhibition was 55.9% (active).
In the case of Nc1nc(CC(=O)CSc2ccc(Cl)cc2)nc(Nc2ccc(F)cc2)n1, the inhibition was 29.2%.
With COc1ccc(CCn2c(=N)c(C(=O)NCC3CCCO3)cc3c(=O)n4cccc(C)c4nc32)cc1OC (centres undefined) the inhibition was 54% (active).
For N=c1c2c(-c3ccccc3)c(-c3ccccc3)n(Cc3ccccc3)c2ncn1CCCO, the inhibition was 62% (active).
With COc1ccc(N=Cc2c(O)[nH]c3ccccc23)cc1OC the inhibition was 65.3% (active).
With Cc1cc(C(=O)COC(=O)CNC(=O)c2ccc(F)cc2)c(C)n1Cc1ccco1 the inhibition was 98.9% (active).
In the case of C=CCn1c(SCc2c(C)noc2C)nc2sc3c(c2c1=O)CCC(C)C3 (centres undefined), the inhibition was 52.9% (active).

From PubChem BioAssay AID504607 (Sanford-Burnham Center for Chemical Genomics, 2011)
